High-throughput results: PubChem BioAssay, National Center for Advancing Translational Sciences (NCATS)
Hits are enriched below; roughly 1.3% of the tested compounds scored in any of these assays.
IL-2 act: activators of IL-2; IL-2 activation reporter assay, cell-based qHTS; stimulated with anti-CD3/CD4/CD28 beads; in transgenic mouse T cells; activation, % (series mostly up to about 46 µM); 360,000 tested, 0.065% active; AID 652025
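Unstimulated transgenic mouse T cells, 750 per well, received compound and, after 60 minutes, anti-CD3/anti-CD4 bead plus anti-CD28 stimulation. EGFP and DsRed were quantified after 18 hours.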
TRPML1 agonist: agonists of human TRPML1 channel | AID 624414 | activation, % (concentration not given with the values) | 410,000 tested, 0.12% active | Q9GZU1 | TRPML1-expressing cells, Ca2+ dye fluorescence, FDSS
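Tet-induced TRPML1-DL cells, 1,500 per well, cultured overnight, were loaded with a no-wash Ca2+ dye for 45–90 min. Calcium fluorescence was recorded on the FDSS for 110 s after compound addition, before the EC80 agonist (4 uM 54-4) was added.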
TRPML1 inh: blocks the human TRPML1 channel; TRPML1-inducible cells, Ca2+ dye fluorescence, FDSS; hits give low values; inhibition of EC80 agonist-evoked calcium signal; activity change, negative = inhibition, % (concentration not given with the values); Q9GZU1; AID 624415; 390,000 tested, 0.02% active; in the data active = activity change below about -50%; inconclusive = between about -30% and that limit;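 note: stimulus is agonist 54-4 at its EC80 concentration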
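Calcium fluorescence in TRPML1-DL cells induced overnight with Tet: a 110 s read after compound pin addition, then a 110 s antagonist read after challenge with 54-4 at 4 uM final (EC80).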
BRCA1 expr act: BRCA1 expression activation; MCF7-BRCA1-FFLuc reporter, luminescence, 48 h; response scale: scaled: vehicle 0%, 10 µM genistein 100%; Potency, µM (doses to about 46.1 µM), actives largely listed as activators; 380,000 tested, 1.1% active; AID 624202; active = well fitted activation curve with a large enough effect; inconclusive = small, poorly fitted or top-dose-only effect; inactive = no such curve, though single readings can be large or run the other way; note: nearly all actives have a fitted effect of over 80% in size
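MCF7-BRCA1-FFLuc, 2000 cells/well; 2 h attach, 37 °C/5% CO2; compound 48 h; luciferase substrate 15 min; luminescence end-point. Norm. to genistein 10 microM max activation and DMSO; concentration-response curves fitted.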
PKM2 activator: PKM2 (human) enzyme activation. AID 1631. Potency, µM (doses to about 57.5 µM), most hits filed as activators. 260,000 tested, 0.34% active. purified PKM2, Kinase-Glo ATP luminescence, activation; response scale: 0% is enzyme alone, no compound; active = well fitted activation curve with a large enough effect; inconclusive = small, poorly fitted or top-dose-only effect; inactive = no such curve, though single readings can be large or run the other way; note: nearly all actives have a fitted effect of over 55% in size
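ATP formation by purified human PK-M2, quantified via coupled luciferase luminescence after 1 h at room temperature with 0.1 mM ADP and 0.5 mM PEP final.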
TSG101-PTAP inh: blocks PTAP/TSG101 interaction to inhibit HIV-1 budding | Fluorescence polarization, FITC-PTAP peptide / Tsg101 binding | Potency, µM (series often up to 115 µM), actives largely listed as inhibitors | 340,000 tested, under 10 active | AID 493005; active = well fitted inhibition curve with a large enough effect in the main read-out, with a control signal flat, not every such curve was filed as active; inconclusive = small, poorly fitted or top-dose-only effect, or effect the other way, or a change in a side signal; inactive = no such curve, though single readings can be large or run the other way
Target sequence (Q99816 whole entry, looked up): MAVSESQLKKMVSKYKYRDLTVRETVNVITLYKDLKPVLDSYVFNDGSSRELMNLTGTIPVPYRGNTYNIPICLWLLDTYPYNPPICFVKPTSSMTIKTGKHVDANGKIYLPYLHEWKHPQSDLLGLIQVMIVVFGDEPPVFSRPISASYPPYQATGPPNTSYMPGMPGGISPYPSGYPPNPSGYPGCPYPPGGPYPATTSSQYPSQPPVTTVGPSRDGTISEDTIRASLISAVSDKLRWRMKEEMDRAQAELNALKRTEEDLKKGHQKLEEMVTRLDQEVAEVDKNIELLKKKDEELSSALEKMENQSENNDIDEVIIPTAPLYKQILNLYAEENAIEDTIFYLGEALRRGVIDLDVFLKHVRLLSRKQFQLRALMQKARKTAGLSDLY
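Tsg101 binding domain (10 uM final) was mixed with compound and a FITC-labeled PTAP peptide (50 nM final) in HEPES pH 7.5 buffer with NaCl, Tween 20, EDTA and TCEP; fluorescence polarization was read after 20 min at r.t.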
Hits are given with their value; - = inactive; ? = inconclusive; . = not tested or not shown. Cut-off read from the data, not from the text of the source, unless noted: active = activation above about 50%; inconclusive = mostly about 30% to 49%; inactive = weaker than that.

SMILES	IL-2 act	TRPML1 agonist	TRPML1 inh	BRCA1 expr act	PKM2 activator	TSG101-PTAP inh
Cc1cc(-n2c(C)cc(C(=O)CSc3ccccn3)c2C)no1	-	-	-	4µM	.	-
Cc1cc(C)c(Cn2c(=O)n(-c3ccccc3Cl)c(=O)c3c(C)c(C(=O)N(C)C)sc32)c(C)c1	.	-	-	.	.	.
CCOc1ccc(-c2noc(-c3cccnc3)n2)cc1OC	-	-	-	8.9µM	-	-
CC(C#N)(NC(=O)CN1CCN(S(=O)(=O)c2cccc(F)c2)CC1)C1CC1 (stereo not given)	-	-	-	-	.	.
C[C@H](NC(=O)[C@@H]1Cc2ccccc2CN1)C(=O)Nc1ccc2c(c1)OCCO2	-	-	-	-	.	-
O=C(COC(=O)C12CC3CC(CC(Cl)(C3)C1)C2)NCc1ccco1	.	-	-	-	.	.
CCn1nnc2sc3c(c2c1=O)CCC(C)C3 (stereo not given)	-	-	-	13µM	-	-
CC(C)(C)c1ccc(/C=N/NC(=O)C2CCCC2)cc1	-	-	-	5.62µM	-	-
C(=N\n1cnnc1)/c1ccc(OCc2cccc3ccccc23)cc1	-	-	-	-	-	-
CCN(CC)S(=O)(=O)c1ccc2c(c1)nc(SCc1nc3ccsc3c(=O)[nH]1)n2CC	-	-	-	-	13µM	-
CCCCCCCCCC[n+]1ccc(/C=C/c2ccc(N(C)C)cc2)c2ccccc21	.	57	.	-	.	.
CN(CC(=O)Nc1cccc(F)c1)C(=O)CCCNC(=O)c1ccc(Cl)cc1	-	-	-	11.2µM	.	-
CCOc1ccc2nc(SCc3ccccc3C#N)sc2c1	-	-	-	7.94µM	-	-
O=C(/C=C/c1ccccc1)c1ccc2c(c1)OCO2	-	-	-	-	-	-
O=c1c2cc(-c3ccccc3)sc2ncn1-n1cccc1	-	-	-	2µM	-	-
O=C(c1ccco1)N1CCN(C(=O)c2ccco2)CC1	-	-	.	-	.	.
Cc1ccc(NC(=O)CCc2ccccc2)cc1C	-	-	-	12.6µM	.	.
O=C(C[n+]1cccc(Br)c1)c1cc(Cl)ccc1Cl	.	-	.	-	.	.
O=c1c2sc3ccccc3c2n(Cc2ccccc2)c(=O)n1Cc1ccccc1	.	-	-	-	.	.
CC(C)(C)c1ccc(CC(=O)N2CCC2(C)C(=O)O)cc1 (stereo not given)	-	-	.	-	.	.
Cc1ccc(CNC(=O)CN2C(=O)COc3ccc(S(=O)(=O)N4CCC(C)CC4)cc32)cc1	.	-	-	.	.	.
O=C(Nc1ccccc1Br)c1cnn2c1NC(=C1CC1)C=C2C(F)F	.	-	.	-	.	.
Cc1ccc2nc(SCC(=O)c3ccc4c(c3)NC(=O)CO4)[nH]c2c1	-	-	-	-	-	-
c1ccc(Sc2ncnc3c2oc2ccccc23)nc1	-	-	-	11µM	-	-
CC(C)OC(=O)N(C)C[C@@H]1OCc2cn(nn2)CCCC(=O)N([C@H](C)CO)C[C@H]1C	-	-	-	-	.	.
SMILES	IL-2 act	TRPML1 agonist	TRPML1 inh	BRCA1 expr act	PKM2 activator	TSG101-PTAP inh
CCN1c2ccccc2-c2nc(SCC(=O)Nc3cccc(C)c3C)ncc2S1(=O)=O	.	-	-	.	.	.
Cn1cc(C(=O)NCCc2ccc(Cl)cc2)c(=O)c2cc(S(=O)(=O)N3CCOCC3)ccc21	.	-	-	.	.	.
Oc1ccc(-c2nnc(SCC3CCCCC3)o2)cc1	-	-	-	6.3µM	-	-
O=C(NNC(=O)c1cccc2ccccc12)c1ccc2c(c1)OCO2	-	-	-	?	-	-
C[n+]1ccc(/C=C/c2ccc(Br)cc2)cc1	-	-	-	-	-	-
O=C(Nc1ccc2c(c1)OCO2)c1cccc(F)c1	-	-	-	11.2µM	-	-
Cc1nc(SCC(=O)CC(=O)OC(C)C)c(C#N)c(C)c1C	-	71	-	-	-	-
COc1ccc2c(=O)c(-c3ccc(OC)c(OC)c3)coc2c1	-	.	.	11.2µM	-	-
